From PubChem BioAssay (NCI)
The panel holds about 83,000 compounds, 20% with a hit somewhere; the sample as a whole holds those more often.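 Note: values are percent growth. 100 is the growth of untreated cells, values between 100 and 0 indicate rising inhibition; between -100 and 0 indicates cell death.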 Values without a mark were called inactive. Active and inactive are the calls of the source.

Tested on: ACHN renal
Assay: NCI-60 one-dose screen, 48 h (100 = growth as untreated, 0 = no growth, -100 = all killed)
Conditions: 10 µM unless noted
Description: Growth inhibition of the ACHN human tumor cell line is measured as a screen for anti-cancer activity. Cells are grown in 96 well plates and exposed to the test compound for 48 hours. Compounds are tested at a single concentration, which is 10^-5 M for most compounds. The reported endpoint is percent growth (GI% or GIPRCNT), where numbers from 0 - 100% represent growth inhibition, and numbers from -100% - 0 represent cell death. For example, a value of 40 represents 60% growth inhibition. A value of 0 means no net growth occurred over the course of the experiment. A value of -40 indicates 40% of cells at the beginning of the experiment died by the end of the experiment. A value of -100 means all cells are dead at the end of the experiment.
NCI-60 Human Tumor Cell Lines Screen was performed using the standard one-dose NCI protocol, which is described in more detail at https://dtp.cancer.gov/discovery_development/nci-60/default.htm.
Compounds with GIPRCNT values below 10 were considered active. Activity score was based on GIPRCNT using the following formula: […]
Score is 0 for GIPRCNT values of 100 or above, 50 for GIPRCNT values of 0, and 100 for GIPRCNT values of -100.

Compound	growth
COc1cc2c(c(O)c1Br)C(=O)c1c(O)cc(C[C@H](C)O)cc1[C@H]2[C@H]1c2cc(C[C@H](C)O)cc(O)c2C(=O)c2c1cc(OC)c(Br)c2O	-46.1% (active)
O=C(/C=C/c1ccc[nH]1)c1ccc(-n2ccc(C(F)(F)F)n2)c(F)c1	103%
C=C(C)[C@@H]1CC[C@]2(C(=O)N3CCN(C)CC3)CC[C@]3(C)[C@H](CC[C@@H]4[C@@]5(C)C/C(=C/c6ccncc6)C(=O)C(C)(C)[C@@H]5CC[C@]43C)[C@@H]12	60.9%
CCNC(=O)Oc1ccc(/C(=C(\C)c2ccccc2)c2ccc(OCCCN(C)C)cc2)cc1	98.1%
COc1ccc(/C=C/c2nc(Nc3ccc(S(=O)(=O)Nc4cc(C)on4)cc3)c3ccccc3n2)cc1	54.2%
COc1ccc(C(C)=O)c(OC)c1	110%
C=C1C(=O)O[C@H]2[C@H]1CC/C(C(=O)NCCCCCNC(=O)/C1=C/CC[C@@]3(C)O[C@H]3[C@H]3OC(=O)C(=C)[C@@H]3CC1)=C\CC[C@@]1(C)O[C@@H]21	102%
CCNC(=O)Oc1ccc(/C(=C(\C)c2ccccc2)c2ccc(OCCN3CCCCC3)cc2)cc1	84.2%
O=C1c2ccccc2CCC12OC2c1cn(-c2ccccc2)nc1-c1ccc(Cl)cc1 (stereo not given)	98.8%
NS(=O)(=O)c1ccc(CCN2C(=O)c3cc(Cl)c(Cl)cc3C2=O)cc1	105%
CC(C)(C)c1cc(C=O)cc(C(C)(C)C)c1O	105%
COc1ccc(CNCCN2C(=O)c3ccc4c5c(ccc(c35)C2=O)C(=O)N(CCNCc2ccc(OC)c(OC)c2OC)C4=O)c(OC)c1OC	-51.1% (active)
CN(CCN(C)c1ccc(C(=N)N)cc1)c1ccc(C(=N)N)cc1	105%
CNCCOc1nc2c3cnccc3cc(-c3cc(OC)c(OC)c(OC)c3)c2c2ccncc12	-73.8% (active)
CC(=O)OC[C@]12CC[C@@H](C(=O)CBr)[C@@H]1[C@H]1CC[C@@H]3[C@@]4(C)CC[C@H](OC(C)=O)C(C)(C)[C@@H]4CC[C@@]3(C)[C@]1(C)CC2	98.8%
Cc1ccc(C(=O)/C(=C\c2ccc([N+](=O)[O-])cc2)S(=O)Cc2ccc(F)cc2)cc1 (stereo not given)	-1.53% (active)
Cc1ccc(CNc2c3ccccc3nc3cc(NC(=O)CCN4CCCC4)ccc23)cc1	12.3%
COc1cc2nc(-c3ccc(C(F)(F)F)cc3)cc(OCCCN3CCCC3)c2cc1OC	39.1%
CCCN1[C@@H]2CC[C@H]1/C(=C\c1ccc(OC)c(OC)c1)C(=O)/C2=C/c1ccc(OC)c(OC)c1	47.3%
O=C(Cn1c[n+](CC(=O)c2ccc(-c3ccccc3)cc2)c2ccccc21)Nc1cccc2cccnc12	90.1%

Compound	growth
O=S(=O)(NCCCNc1nccc(-c2c(-c3cccc(F)c3)nc3sccn23)n1)c1cccc(F)c1	42.5%
CCN(Cc1ccccc1)c1ccc(C=O)cc1	91.9%
CC(=O)[C@@H]1CC[C@]2(CO)CC[C@]3(C)[C@H](CC[C@@H]4[C@@]5(C)CCCNC(C)(C)[C@@H]5CC[C@]43C)[C@@H]12	107%
Cc1ccc(-n2cc(-c3ccccc3)c3c2N=NN2CCN=C32)cc1	105%
COc1cc(OC)cc(C(=O)C[n+]2cccc3cc[nH]c32)c1	101%
CC(=O)Nc1cccc(-c2ccc3c(c2)NC(=O)/C3=C\c2ccc[nH]2)c1	33.8%
C=C(C)[C@@H]1CC[C@]2(CN)CC[C@]3(C)[C@H](CC[C@@H]4[C@@]5(C)CCCNC(C)(C)[C@@H]5CC[C@]43C)[C@@H]12	-91.8% (active)
COc1cc2c(c(OC)c1OC)-c1ccc(NNC(=S)N(Cc3cccc(C[N+](Cc4cccc(CNC56CC7CC(CC(C7)C5)C6)c4)(Cc4cccc(CNC56CC7CC(CC(C7)C5)C6)c4)Cc4cccc(CN(C(=S)NNc5ccc6c(cc5=O)[C@@H](NC(C)=O)CCc5cc(OC)c(OC)c(OC)c5-6)C56CC7CC(CC(C7)C5)C6)c4)c3)C34CC5CC(CC(C5)C3)C4)c(=O)cc1[C@@H](NC(C)=O)CC2 (stereo not given in full)	44.4%
C/C(=N\NC(=O)CSc1nc2ccccc2c(=O)n1CCc1ccc(S(N)(=O)=O)cc1)c1ccccn1	21.2%
CC(=O)O[C@@H]1C2CCC3C(CC[C@@]4(C)C3CC[C@@H]4C(C)N(C)C)[C@@]2(C)CC[C@@H]1NC(=O)C=C(C)C (stereo not given in full)	25.4%
CCCCCCCCCCCCCCCC[N+]1(C)CCN(SN2CC[N+](C)(CCCCCCCCCCCCCCCC)CC2)CC1	66.2%
COc1cc2c(=O)n(CCN)c3c4cc5c(cc4ccc3c2cc1OC)OCO5	-10.5% (active)
N#C/C(=C\c1cccc(C#N)c1)c1ccccc1	106%
COc1cc(/C=C/C(=O)c2nc3cc(F)ccc3nc2C)cc(OC)c1OC	87.3%
COc1ccc(C(=O)/C=C/c2cc3ccccc3n3nnnc23)cc1	106%
COc1ccc(/C=C2\Oc3cc(OCCCN4CCCCC4)ccc3C2=O)cc1OC	93.2%
Cc1cc2nc3c4cc(C=O)ccc4n(CCN(C)C)c3nc2cc1C	-15% (active)
O=S(=O)(NCCNc1nccc(-c2c(-c3cccc(F)c3)nc3sccn23)n1)c1ccc(Cl)cc1	35.7%
O=C(CSc1nc2ccccc2[nH]1)NCc1ccccc1	95.4%
COc1ccc(C(=O)Cn2c(C(=O)c3ccccc3)nc3ccccc32)cc1	46.1%
